Screening results: PubChem BioAssay, National Center for Advancing Translational Sciences (NCATS)
Rows were chosen to be rich in hits. Some 11% of all compounds tested hit in one or more screens of this group.
MCF10A rereplic: inducers of DNA re-replication in MCF 10A breast cells; MCF 10A DNA re-replication, Hoechst nuclear intensity, 48 h; Potency, µM (titrated, usually from 46.1 µM), for the others: top-dose activity, positive = re-replication, most hits filed as activators; 350,000 tested, 2.9% active; also: potency is read from the fitted curve at half-maximal effect; % of control where 0% means no effect; nearly all actives have a fitted effect of over 50% in size
RORgamma inh: blocks mouse ROR gamma transcriptional activity; P51450; Drosophila S2 Gal4-RORgamma UAS-luciferase reporter, 20 h; Potency, µM (highest dose often 53.6 µM), without a hit: at the highest dose activity change, negative = inhibition, usual class: inhibitors; 310,000 tested, 5.4% active; also: potency is read from the fitted curve at half-maximal effect; % is scaled to controls: 0 for no effect and ±100 for the full control effect; nearly all actives have a fitted effect of over 60% in size
Target sequence (P51450 whole entry, looked up, the tested form may be a part): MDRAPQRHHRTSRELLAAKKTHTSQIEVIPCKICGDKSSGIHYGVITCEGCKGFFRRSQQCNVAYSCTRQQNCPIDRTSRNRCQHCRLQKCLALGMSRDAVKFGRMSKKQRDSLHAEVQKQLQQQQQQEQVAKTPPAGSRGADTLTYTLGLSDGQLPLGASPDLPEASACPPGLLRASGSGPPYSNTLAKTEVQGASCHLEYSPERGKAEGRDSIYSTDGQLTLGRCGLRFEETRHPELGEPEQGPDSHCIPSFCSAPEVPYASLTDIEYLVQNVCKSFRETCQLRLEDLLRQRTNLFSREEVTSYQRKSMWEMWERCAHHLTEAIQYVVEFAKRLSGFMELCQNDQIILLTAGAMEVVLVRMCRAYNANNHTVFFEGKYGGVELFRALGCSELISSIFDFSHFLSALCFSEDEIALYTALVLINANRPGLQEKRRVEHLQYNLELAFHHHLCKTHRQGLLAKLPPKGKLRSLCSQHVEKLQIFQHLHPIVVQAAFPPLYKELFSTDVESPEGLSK
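Using a luciferase readout, inhibitors were identified by reduced reporter activity in Drosophila cells coexpressing a copper-inducible Gal4–ROR gamma fusion and UAS-driven Photinus luciferase, incubated 20 hr after 700 uM copper sulfate.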
Gal4-VP16 FLuc: Gal4-VP16 reporter inhibition counter-screen. Potency, µM (series often up to 53.6 µM), without a hit: at the top dose activity, negative = inhibition, most hits filed as inhibitors. 310,000 tested, 3.5% active. AID 2546. Drosophila S2 Gal4-VP16 UAS-luciferase, luminescence, 20 h;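 also: Gal4-VP16 expression switched on by copper sulfate through the metallothionein promoter; potency is read from the fitted curve at half-maximal effect; % is scaled to controls: 0 for no effect and ±100 for the full control effect; nearly all actives have a fitted effect of over 50% in size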
IL-1B inflam inh: blocks inflammasome-driven IL-1 beta release; activity change, % at 57.5 µM; THP-1 LPS/ATP IL-1B secretion, AlphaLISA, 16 h; stronger effect = lower value; 360,000 tested, 4.7% active; AID 743279; in the data active = activity change below about -50%; inconclusive = mostly about -30% to -49%; also: % is scaled to controls: 0 for no effect and ±100 for the full control effect
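THP-1 cells pretreated 1 hr with compounds (up to 57.5 uM final), then stimulated with LPS (250 ng/mL final) plus ATP (1.25 mM final); secreted IL-1B measured by AlphaLISA after 16 hr, decreased signal indicating inhibition.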
SW480 rerep: DNA re-replication induction in SW480 cells; Potency, µM (titrated, usually from 46.1 µM), inactives show at the top dose re-replication activation, usual class: activators; SW480 DNA re-replication, Hoechst DNA content imaging, 48 h; AID 624297; 340,000 tested, 1.8% active; also: potency is read from the fitted curve at half-maximal effect; % of control where 0% means no effect; nearly all actives have a fitted effect of over 55% in size
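Image-based read-out: total Hoechst fluorescence of nuclei (405 nm excitation, 500-530 nm emission), with hits raising the fraction of high-intensity nuclei. SW480 colon cells incubated 48 hr with compounds at 37 C.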
Starred values were filed as active, the others as inactive; ? = inconclusive; / = no result shown; [ ] = another dose, or the depositor's remark. Unless noted, calls follow the shape of the dose curve; as a rule, active = well fitted curve in the direction sought with a large enough effect; inconclusive = small, poorly fitted or top-dose-only effect, or another doubt; inactive = no such curve, though single readings can be large; an effect the other way counts as inactive or inconclusive.

SMILES | MCF10A rereplic | RORgamma inh | Gal4-VP16 FLuc | IL-1B inflam inh | SW480 rerep
Cc1nccn1CC(=O)N/N=C/c1c[nH]c2ccccc12 | 0% | 7% | 3% | 47 | 8%
Cc1cc(C)n2c(NC3CCCCC3)c(-c3cccnc3)nc2n1 | / | / | / | -6 | /
Cc1ccc(Cc2cnc(NC(=O)c3ccco3)s2)cc1 | 15% | ? | 5.6µM* | 2 | 18%
Cc1cc(C)nc(N/N=C/c2ccccc2Cl)n1 | 1% | ? | ? | -26 | 19%
N#Cc1ccc(C2=NC(C(F)(F)F)(C(F)(F)F)c3c(n(Cc4ccco4)c(=O)[nH]c3=O)N2)cc1 | -3% | 13µM* | ? | -25 | 1%
Cn1c(CSCc2ccc(F)cc2)n[nH]c1=S | 3% | ? | ? | 7 | -3%
O=C(NCCNc1ccnc2cc(Cl)ccc12)c1ccccc1F | 1% | ? | 11µM* | -14 | -3%
COc1cccc(/C=C(\C#N)c2nc3ccccc3[nH]2)c1OCC(=O)O | 11% | ? | -10% | 6 | 27%
C[C@@H]1Cn2cnc(C(=O)NCC(=O)OC(C)(C)C)c2C(=O)N1 | / | / | / | -6 | /
C#CCN(C[C@H]1[C@H](OC(=O)NCc2ccc(OC)c(OC)c2)[C@H](OC(=O)NCc2ccc(OC)c(OC)c2)C[C@@H](C(=O)OC)[C@H]1C(=O)OC)S(=O)(=O)c1ccc(C)cc1 | / | / | / | -14 | /
Oc1ccc(CN2CCN(Cc3ccccc3)CC2)c2cccnc12 | 13% | 5% | -1% | 98 | ?
Cc1cc(C(=O)N2CCCC(CO)(Cc3ccc(F)cc3)C2)c(C)o1 (stereo unspecified) | 23µM* | 9% | -13% | -25 | ?
CCOc1cc(/C=N/Nc2nnc(C)n2N)ccc1OC(C)=O | 18µM* | 11µM* | ? | 18 | 18%
Cc1ccc(NC(=S)NCc2ccccn2)cc1 | -3% | 4µM* | 16µM* | -10 | -7%
N#C/C(=C/C1=C(N2CCOCC2)C(=C/c2ccc(Cl)cc2Cl)/CC1)C(=O)Nc1ccccc1F | -5% | / | / | 2 | -7%
N#CCCn1c(=O)c(-c2ccc(Cl)cc2)nc2cnc(OCc3ccccc3)nc21 | / | -12% | 5% | / | /
COC(=O)c1cn(C(=O)/C=C/c2ccc(OC)c(OC)c2)c2ccccc12 | ? | 24% | 0% | -69* | ?
Brc1ccc(CNc2nc3ccccc3n2CCN2CCCCC2)cc1 | 18% | ? | -22% | ? | 9%
CN(C)S(=O)(=O)c1ccc(C(=O)Nc2nnc(-c3ccc4c(c3)CCCC4)o2)cc1 | 13% | 0.13µM* | 0.089µM* | 4 | -2%
CN(Cc1ccccc1)C(=O)C1CCN(S(=O)(=O)c2cccc3nsnc23)CC1 | 20% | 5% | -15% | -14 | 21µM*
Cc1nn(C)cc1/C=C/C(=O)c1cccs1 | 2% | -104% | ? | -19 | 5%
COc1ccc(/C=C/C(=O)c2ccccn2)cc1 | ? | 11µM* | 11µM* | ? | 10%
COc1cccc(C(=O)NNC(=O)C(=O)Nc2cccc3ccccc23)c1 | 6% | -24% | -2% | -5 | -10%
Cc1nc(SCC(=O)c2ccccc2)c(C#N)c(-c2ccco2)c1C(=O)NCc1ccco1 | ? | 5.6µM* | 5µM* | -98* | ?
O=C1/C(=C\c2cccc([N+](=O)[O-])c2O)SC(=S)N1Cc1ccccc1 | 14% | -63% | 16µM* | 36 | 2%
SMILES | MCF10A rereplic | RORgamma inh | Gal4-VP16 FLuc | IL-1B inflam inh | SW480 rerep
N#Cc1c(SCC(=O)Nc2nc3ccccc3s2)sc2c(O)cc(=O)[nH]c12 | ? | / | / | 65 | 18µM*
O=C(COc1ccccc1)NNc1nc2ccccc2s1 | 1% | 5µM* | 11µM* | 18 | -6%
Cc1cccc(-n2c(CCn3nc(C)c([N+](=O)[O-])c3C)n[nH]c2=S)c1 | -6% | 13µM* | -11% | 3 | 10%
O=[N+]([O-])c1ccc(S(=O)(=O)N/N=C/c2ccsc2)cc1 | ? | -13% | 20% | 30 | -4%
CC1=CCCC(C)(C)C1/C=C/C(C)=N/NC(=O)c1ccncc1 (stereo unspecified) | 0% | 2.8µM* | ? | 82 | -13%
O=[N+]([O-])c1cc(Cl)c2cccnc2c1O | 2.6µM* | 2.8µM* | 4µM* | 126 | ?
Clc1ccc(-c2nc3sccn3c2/C=N/OCc2ccc(Cl)c(Cl)c2)cc1 | / | 20% | -9% | / | /
C=CCN([C@H](C(=O)OC)C(C)C)S(=O)(=O)CCNCc1ccccc1 | 4% | / | / | -2 | -61%
CCn1c(N)cc(=O)[nH]c1=S | -8% | / | / | 45 | -7%
NS(=O)(=O)c1cc(C(=O)Nc2ccc3c(c2)CCC3)ccc1Cl | 0% | -33% | ? | -68* | -1%
CCOC(=O)c1cccc(NC(=O)CN2C(=O)C3C4C=CC(C4)C3C2=O)c1 (stereo unspecified) | -2% | 15% | 6% | -95* | 14%
CCOC(=O)c1sc2nc3c(SCC(=O)O)cc(C(=O)c4cc(F)ccc4O)cn3c(=O)c2c1C | 3.3µM* | -7% | -2% | 14 | -1%
COc1ccc(NC(=O)c2cc(C(C)C)on2)c(OC)c1 | -3% | ? | 7.1µM* | -3 | -12%
CN1CCc2c(sc3nc(SCC(=O)N4CCOCC4)n(-c4ccc(Cl)cc4)c(=O)c23)C1 | 5% | -17% | ? | 0 | 8.2µM*
Cc1ccc(S(=O)(=O)N(C)c2ccc(OCC(=O)NCC3(N(C)C)CCCCC3)cc2)cc1 | ? | / | / | 12 | -4%
O=c1oc2cc(O)ccc2cc1-c1ccc2c(c1)OCCO2 | / | -17% | -28% | / | /
CS(=O)(=O)N1CCc2cc(S(=O)(=O)Nc3ccc4c(c3)OCCO4)ccc21 | 4% | ? | 18µM* | -22 | -5%
CC(C)Oc1cccc(C(=O)NC(=S)NCc2cccnc2)c1 | 0% | ? | ? | 9 | 1%
S=C(Nc1ccc(Nc2ccccc2)cc1)Nc1ccccn1 | 24% | 0.71µM* | 2.5µM* | ? | ?
Cc1cccc(/C(N)=N/OC(=O)c2ccncc2)c1 | 6% | 7.1µM* | ? | 30 | 0%
CC(C)C[C@@H](CC(=O)N[C@H](CC(=O)N[C@@H]1CCCC[C@H]1C(=O)N[C@H](CC(=O)N[C@@H](CCC(=O)O)CC(=O)O)Cc1ccccc1)C(C)C)NC(=O)[C@@H]1CNCC[C@H]1N | / | 4% | -5% | / | /
CNC(=O)NC(=O)CSc1cccc(C(F)(F)F)c1 | 21µM* | 14% | 4% | 17 | 11%
COc1cccc(NC(=O)CN2C(=O)CSc3ccc(S(=O)(=O)N4CCOCC4)cc32)c1 | -4% | 0% | 1% | -13 | 1%
CSc1ccccc1OC1CCN(Cc2ccccc2)CC1 | 0% | -3% | 5% | -82* | 1%
